# Assay outcomes deposited in PubChem by National Center for Advancing Translational Sciences (NCATS).
# Most compounds without a hit are left out; they make up all but 9.8% or so of the library.
# CBFb RUNX1 block = blocks binding between human CBF-beta and RUNX1; Q01196+Q13951; AlphaScreen CBFb-His/RUNX1-biotin binding, biochemical; Potency, µM (series often up to 59.8 µM), for the others: at the highest dose activity, negative = inhibition, hits mostly inhibitors; 230,000 tested, under 10 active; active = well fitted curve in the direction sought with a large enough effect; inconclusive = small, poorly fitted or top-dose-only effect, or another doubt; inactive = no such curve, though single readings can be large; an effect the other way counts as inactive or inconclusive; also: % of control where 0% means no effect
#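 Interaction loss through any mechanism counts as activity. Pre-formed complex of His-CBF-beta and biotin-RUNX1 (30 nM apiece) is incubated with compound 15 min, then with 50 ng nickel and 50 ng streptavidin beads for 90 min before AlphaScreen detection.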
# HttQ103 aggreg = mutant huntingtin aggregation inhibition; PC12 HttQ103-GFP aggregates, Acumen cytometry, 40 h; Potency, µM (titrated, usually from 46.1 µM), for the others: at the top dose activity change, negative = inhibition, usual class: inhibitors; 220,000 compounds, 1.1% hits; active = well fitted curve in the direction sought with a large enough effect; inconclusive = small, poorly fitted or top-dose-only effect, or another doubt; inactive = no such curve, though single readings can be large; an effect the other way counts as inactive or inconclusive; also: potency is read from the fitted curve at half-maximal effect; % is scaled to controls: 0 for no effect and ±100 for the full control effect; nearly all actives have a fitted effect of over 60% in size
#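 Multiplexed with ATP-based cell death, this channel scores GFP aggregates in PC12 cells expressing inducible HTTex1-Q103-GFP. Induction used 100 nM tebufenozide; compounds were tested in concentration series.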
# HPGD block = HPGD (human) dehydrogenase inhibition | AID 894 | P15428 | Potency, µM, for the others: at the highest dose activity change, negative = inhibition, most hits filed as inhibitors | purified HPGD, NADH fluorescence kinetic, PGE2 substrate | 150,000 compounds, 4.3% hits; also: potency is read from the fitted curve at half-maximal effect; % is scaled to controls: 0 for no effect and ±100 for the full control effect
#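 NADH formation kinetics: reaction with 30 uM PGE2 and 1 mM NAD+ (final), 20 nM enzyme, Tris-HCl pH 8 with Tween 20, after 15 min compound preincubation at room temperature. Fluorescence change, last versus first of five reads.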
# KDM4E inh = inhibitors of human JMJD2E histone demethylase | B2RXH2 | Potency, µM (titrated, usually from 57.1 µM), for inactives: at the top dose activity change, negative = inhibition, most hits filed as inhibitors | 230,000 compounds, 1.6% hits | JMJD2E catalytic domain, FDH-coupled NADH fluorescence (FDH is formaldehyde dehydrogenase);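 also: potency is read from the fitted curve at half-maximal effect; 0% = wells with enzyme and -100% = buffer wells without enzyme; nearly all actives have a fitted effect of over 50% in size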
# Target sequence (B2RXH2 1-337 limits assumed): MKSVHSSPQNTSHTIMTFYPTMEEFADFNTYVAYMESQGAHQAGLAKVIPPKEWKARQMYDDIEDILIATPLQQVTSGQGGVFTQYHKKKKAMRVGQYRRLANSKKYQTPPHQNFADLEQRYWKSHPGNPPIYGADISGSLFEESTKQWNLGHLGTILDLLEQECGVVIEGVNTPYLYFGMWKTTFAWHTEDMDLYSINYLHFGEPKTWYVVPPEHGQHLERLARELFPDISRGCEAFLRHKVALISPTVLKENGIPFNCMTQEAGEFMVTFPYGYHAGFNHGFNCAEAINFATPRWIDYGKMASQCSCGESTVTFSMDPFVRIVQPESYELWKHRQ
# HTT cytoprotect = protects HTT-Q103 PC12 cells, measured by ATP | PC12 HTT-Q103 induced, cytoprotection, ATP luminescence, 40 h | Potency, µM (top dose mostly 56.4 µM), without a hit: cytoprotection (ATP increase), actives largely listed as activators | 230,000 compounds, 0.14% hits; active = well fitted curve in the direction sought with a large enough effect; inconclusive = small, poorly fitted or top-dose-only effect, or another doubt; inactive = no such curve, though single readings can be large; an effect the other way counts as inactive or inconclusive; also: potency is read from the fitted curve at half-maximal effect; % of control where 0% means no effect; nearly all actives have a fitted effect of over 45% in size
#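 Huntington model: PC12 line, ecdysone-inducible HTTQ103 exon1–GFP, tebufenozide 100 nM. Test articles in a dose series. Endpoint luminescence from cellular ATP.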
# ALDH1A1 inh = inhibitors of human aldehyde dehydrogenase 1A1; Potency, µM (series often up to 75.3 µM), without a hit: at the highest dose activity, negative = inhibition, usual class: inhibitors; 220,000 compounds, 7.3% hits; AID 1030; P00352; Purified ALDH1A1, NADH fluorescence, propionaldehyde substrate;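 also: potency is read from the fitted curve at half-maximal effect; plate controls were no enzyme wells and a reference inhibitor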
# Target sequence (P00352 whole entry, looked up): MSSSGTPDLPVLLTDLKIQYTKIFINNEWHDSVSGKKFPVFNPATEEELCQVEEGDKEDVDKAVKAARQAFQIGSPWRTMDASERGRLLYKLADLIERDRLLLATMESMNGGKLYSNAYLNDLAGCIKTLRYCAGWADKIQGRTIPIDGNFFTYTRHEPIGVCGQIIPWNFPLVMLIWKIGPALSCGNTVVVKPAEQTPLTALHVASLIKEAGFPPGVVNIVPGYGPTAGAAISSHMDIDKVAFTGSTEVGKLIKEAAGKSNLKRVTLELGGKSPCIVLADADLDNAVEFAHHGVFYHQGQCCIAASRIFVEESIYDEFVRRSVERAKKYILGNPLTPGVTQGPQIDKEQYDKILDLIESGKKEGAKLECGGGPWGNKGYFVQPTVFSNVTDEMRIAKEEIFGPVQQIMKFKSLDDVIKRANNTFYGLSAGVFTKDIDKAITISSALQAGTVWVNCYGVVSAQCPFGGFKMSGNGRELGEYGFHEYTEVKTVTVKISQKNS
# The depositor's hits bear a star; ? = inconclusive; . = no result given; [ ] = another dose, or the depositor's remark. Unless noted, calls follow the shape of the dose curve; as a rule, active = well fitted inhibition curve with a large enough effect (not every such curve was filed as active); inconclusive = small, poorly fitted or top-dose-only effect, or another doubt; inactive = no such curve, though single readings can be large or run the other way.
SMILES,CBFb RUNX1 block,HttQ103 aggreg,HPGD block,KDM4E inh,HTT cytoprotect,ALDH1A1 inh
O=C1c2ccccc2-c2ccc(NC(=O)[C@H]3CCCC[C@@H]3C(=O)O)cc21,.,.,-12.3%,.,-2.5%[10 µM],?
COc1ccccc1OCc1ccc(C(=O)NN)cc1,-1.6%,-16.9%,-1.3%,61.3%,-16.9%,14.1µM*
O=C(Nc1ccc(OC(=O)c2cccnc2)cc1)c1cccnc1,-2.2%,6.8%,-4.0%,1.0%,-31.3%,11.9%
COc1ccc(C=O)cc1COc1ccc(C)cc1[N+](=O)[O-],-1.4%,15.9%,-22.6%,3.7%,-34.7%,10µM*
N#Cc1c(-c2cccnc2)c2c([nH]c1=S)CCCC2,6.4%,2.8%,.,2.5%,-0.7%,?
COC(=O)c1cccc(Oc2nc(N3CCOCC3)nc(N3CCOCC3)n2)c1,.,.,.,.,8.5%[0.074 µM],.
CCOc1ccc(C=Nc2cccc3ncccc23)cc1,-2.2%,-19.0%,.,-4.3%,4.5%,17.8µM*
CCOC(=O)C1(CCc2ccccc2)CCN(C(=O)c2ccoc2)CC1,7.4%,-7.5%[9.22 µM],.,-2.3%,2.2%[10 µM],25.1µM*
CC(C)N(Cc1nnc(-c2ccccc2Cl)o1)C(=O)c1cccc(C#N)c1,6.2%,13.5%,-1.4%,2.7%,-14.5%,6.31µM*
Cc1ccc(C(=O)CSc2nnc(CNc3nc(-c4ccccc4)cs3)n2C)cc1,-14.0%,?,-20.6%,-11.2%,-25.5%,14.1µM*
CC[C@H](C)[C@H](NC(=O)[C@H](C)NC(=O)CNC(=O)[C@H](CCCN=C(N)N)NC(=O)[C@H](C)NC(=O)[C@H](CC(C)C)NC(=O)[C@H](CCC(=O)O)NC(=O)[C@H](CC(C)C)NC(=O)[C@H](C)NC(=O)[C@@H](N)CCC(=O)O)C(=O)N[C@@H](Cc1ccccc1)C(=O)N[C@@H](CCC(N)=O)C(=O)N[C@@H](C)C(=O)O,13.0%,.,.,.,.,.
CC1C/C(=C\c2cccnc2)C(=O)/C(=C/c2cccnc2)C1 (configuration not stated),4.7%,3.55µM*,-9.7%,2.9%,-23.6%[10 µM],-11.2%
CC(c1ncncc1F)[C@](O)(Cn1cncn1)c1ccc(F)cc1F (some centres not stated),.,14.5%,.,.,-68.5%,.
N#Cc1nc(Cc2ccccc2)oc1NCc1ccccc1,13.6%,1.9%,14.1µM*,-5.5%,-8.2%[10 µM],-3.0%
CN1C(=O)C(O)(CC(=O)/C=C/c2ccco2)c2ccccc21 (configuration not stated),5.6%,.,.,3.9%,.,-6.9%
CC(C)C(=O)NC(NC(=S)Nc1ccc(S(N)(=O)=O)cc1)C(Cl)(Cl)Cl (configuration not stated),0.4%,32.2%,-9.9%,?,20.3%[10 µM],?
O=C(CCc1nnc(-c2ccccc2)o1)NCc1c(F)cccc1F,2.4%,-8.4%[9.22 µM],.,-2.2%,-3.0%[10 µM],-4.0%
CNc1nc(N/N=C/c2cc3c(cc2[N+](=O)[O-])OCO3)nc(Nc2ccccc2)n1,?,-28.7%,.,2.4%,-198.0%,2.9%
O=c1[nH]c(/C(Cl)=C/c2c(F)cccc2Cl)nc2cc(Cl)ccc12,?,-13.3%,?,-0.2%,14.2%[10 µM],0.5%
COc1cc(C(=O)NC(=S)Nc2cccc(-c3cc4ccccc4oc3=O)c2)cc(OC)c1OC,-9.4%,-6.6%,-6.0%,-8.6%,-5.5%,14.1µM*
COc1ccc(CN(CC2CCC(C(=O)O)CC2)C(=S)Nc2ccccc2C)cc1 (configuration not stated),6.8%,8.6%,.,11.8%,-35.0%,?
CNc1c(N)c(=O)oc2ccccc12,8.1%,4.5%,.,?,-53.0%,-23.2%
C/C(=N\Nc1cccc(Cl)c1)c1ccncc1,-9.4%,-21.1%,.,-12.3%,5.8%,-16.3%
O=S(=O)(c1ccccc1)c1nc(-c2ccccc2)oc1N1CCOCC1,7.4%,4.4%[9.22 µM],.,-9.4%,-12.4%[10 µM],3.55µM*
CCN(CC)C(=O)CSc1nc2sc(C)c(C)c2c(=O)[nH]1,7.4%,4.2%,12.6µM*,-0.5%,1.4%,?
SMILES,CBFb RUNX1 block,HttQ103 aggreg,HPGD block,KDM4E inh,HTT cytoprotect,ALDH1A1 inh
Oc1ccc2ccccc2c1CN1CCN(c2ccccc2F)CC1,3.3%,30.6%,-26.4%,?,-1.7%,?
COC(=O)C1=C(C)NC(=S)NC1c1ccc(-c2ccccc2C(=O)OC)o1 (configuration not stated),12.1%,3.8%,.,?,-22.7%,15.8µM*
Cc1cc(C)nc(/N=C2\NC(=O)CC(C(=O)O)N2c2ccc(Oc3ccccc3)cc2)n1 (configuration not stated),5.6%,1.0%,12.6µM*,-2.0%,13.3%,-4.8%
CC[n+]1ccc(C(=O)NCc2ccccc2)cc1,19.8%,-7.0%,.,0.0%,-14.4%[10 µM],-1.8%
Cc1ccc(S(=O)(=O)NCCC(=O)Nc2nnc(C3CC3)s2)cc1C,3.5%,-3.5%,-8.6%,-8.8%,4.5%,17.8µM*
O=C(c1ccco1)N1CCN(C(c2ccc(F)cc2)c2nnnn2Cc2cccs2)CC1 (configuration not stated),0.9%,0.6%,-4.4%,-8.7%,8.2%,?
O=C(Nc1cccc(Oc2c(F)c(F)c(F)c(F)c2F)c1)N1C[C@@H]2C[C@@H](C1)c1cccc(=O)n1C2,4.8%,25.0%,.,2.9%,19.7%,2.9%
COc1cccc(C2C(C#N)=C(N)SC(c3ccccc3)C2[N+](=O)[O-])c1 (configuration not stated),-7.6%,-10.7%[9.22 µM],.,-0.7%,-7.6%,5.62µM*
C/C(=N\O)c1ncc(C(F)(F)F)cc1Cl,-1.2%,-0.2%,.,-2.7%,?,6.0%
O=C(Nc1ccccc1)Nc1ccc(Cl)c([N+](=O)[O-])c1,4.3%,12.6µM*,-6.4%,-4.2%,-9.3%[0.074 µM],-3.4%
CCC(=O)Nc1cccc(-n2nnnc2SCC(=O)N(C(C)C)C(C)C)c1,7.1%,6.9%[9.22 µM],.,-2.5%,30.9%[10 µM],6.5%
CCN1C(=O)c2cccc3c(NC(=O)c4ccc(OC)c(OC)c4)ccc1c23,12.7%,6.0%,-6.1%,4.0%,1.0%[10 µM],4.47µM*
CC(C)N(C(=O)CSc1nn2c(=O)c(C(C)(C)C)nnc2s1)c1ccccc1,-3.7%,-8.9%,-20.3%,-19.1%,19.0%,22.4µM*
CC1CC(=O)NN=C1c1ccc(N(C)C)c([N+](=O)[O-])c1 (configuration not stated),2.4%,-0.9%,-7.0%,-1.9%,8.4%[10 µM],?
CCN(CC)S(=O)(=O)c1ccc2nc(CCl)[nH]c2c1,0.1%,2.3%,.,?,.,20µM*
CCOC(=O)c1sc(N(Cc2ccccc2)C(=O)CSc2nnc(C3CC3)n2N)nc1C,-5.0%,?,20µM*,1.5%,-9.7%,-9.2%
CCc1cc2c(nc1CC)CCN(CC/C(C)=N/O[C@@H](C)CN1CCCc3nc(C)c(C)cc31)C2,-11.7%[13.1 µM],.,.,.,-1.1%[10 µM],?
CS(=O)(=O)N(CC(=O)Nc1cc(Cl)ccc1Cl)c1ccccc1Cl,-0.1%,24.9%[9.22 µM],-3.0%,0.6%,10.6%,-15.6%
